This is part of a sample that, as a whole, favours compounds with a hit. Of some 83,000 tested, about 20% had one in any assay.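 In brief: 96-well plates, 48 h treatment, single concentration, percent growth endpoint.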 Activity calls are given as the source filed them. How the source made its calls: active means growth percent below 10; inactive means the rest.
Experiments:
Experiment in all cases: NCI-60 one-dose screen, 48 h (100 = growth as untreated, 0 = no growth, -100 = all killed)
Details in all cases: 10 µM unless noted
[1] = tested on: SK-MEL-2 melanoma
[2] = tested on: EKVX NSCLC
[3] = tested on: SN12C renal
[4] = tested on: UO-31 renal
[5] = tested on: TK-10 renal
[6] = tested on: ACHN renal
[7] = tested on: CAKI-1 renal
[8] = tested on: A498 renal
[9] = tested on: CCRF-CEM leukemia
[10] = tested on: MOLT-4 leukemia

Measured: growth

CSC(=S)N/N=C(\C)c1ccccn1
active: [2] 4.31% | [4] -0.858% | [7] -9.67% | [8] -3.97% | [9] 7.65% | [10] 0.153%
inactive: [1] 21.7% | [3] 24.2% | [5] 41.7% | [6] 14.8%

COc1cccc(CC(C)=C(c2ccc(OCCCN(C)C)cc2)c2ccc(OCCCN(C)C)cc2)c1
inactive: [8] 18.6%
active: [1] -76.5% | [2] -83.9% | [3] -84.7% | [4] -97.8% | [5] -93% | [6] -98.3% | [7] -97.7% | [9] -53.3%

CC(C)=CCC[C@H](C)c1ccc(C)c2c1OCN(CCO)C2
inactive: [1] 99.2% | [2] 97.2% | [3] 79.6% | [4] 42.4% | [5] 88.4% | [6] 90.1% | [7] 91.6% | [8] 47.2% | [9] 87.5%

COc1ccc(CCN2COc3c([C@@H](C)CCC=C(C)C)ccc(C)c3C2)cc1OC
inactive: [1] 89.4% | [2] 63.2% | [3] 52.8% | [4] 41.4% | [5] 76.9% | [6] 70% | [7] 68.7% | [8] 66.2% | [9] 62.6% | [10] 48.3%

C#CC[C@@H]1C[C@]2(C)[C@H]3CC=C4[C@H]5[C@@H](C)[C@H](C)CC[C@]5(C(=O)NCCCN5CCN(CCCN)CC5)CC[C@@]4(C)[C@]3(C)CC[C@H]2C(C)(C)[C@H]1OC(C)=O
inactive: [8] 111%
active: [1] -57.3% | [2] -83.4% | [3] -43.8% | [4] -84.2% | [5] -32.8% | [6] -74.9% | [7] -68% | [9] -29.4% | [10] -38.1%

CNCc1ccccc1CN(CC(=O)Nc1ccc2c(c1)CC1(C2)C(=O)Nc2ncccc21)C(=O)C(C)(C)C (stereo not drawn)
inactive: [1] 104% | [2] 100% | [3] 103% | [4] 88.1% | [5] 103% | [6] 107% | [7] 91.6% | [8] 122% | [9] 116% | [10] 103%

CN1CCN(Cc2ccc(NC(=O)c3cnc(F)c(C#Cc4cnc(N)c5ncccc45)c3)cc2C(F)(F)F)CC1
active: [1] -30.1% | [4] 7.5% | [8] -25.8%
inactive: [2] 23.7% | [3] 11.7% | [5] 28.7% | [6] 10.1% | [7] 13.1% | [9] 18.2%

CO[C@@]12[C@@H]3NC3CN1C1=C(C(=O)C(N)=C(C)C1=O)[C@@H]2COC(N)=O (stereo partly drawn)
inactive: [2] 49.6% | [3] 24.6% | [7] 14.9% | [9] 27.1%
active: [1] -11.2% | [4] 5.54% | [5] 9.47% | [6] -10.3% | [8] -82.9%

c1ccc(C(Nc2ccccn2)(c2ccccc2)c2ccccc2)cc1
inactive: [1] 74.5% | [2] 38.1% | [3] 75.9% | [4] 35.4% | [5] 85.5% | [6] 69.3% | [7] 63.3% | [8] 72% | [9] 81.2% | [10] 66.3%

O=C(OCc1ccc2c(Cl)cc(Cl)c(O)c2n1)c1cc2ccccc2[nH]1
active: [1] -54.6% | [2] -71.9% | [3] -60.6% | [4] -100% | [5] -94.1% | [6] -96.7% | [7] -98% | [8] -78.4% | [9] 0%

Cc1c(C)c(C)c([N+](=O)[O-])c([N+](=O)[O-])c1C
inactive: [1] 103% | [2] 90.7% | [3] 98.7% | [4] 81.8% | [5] 91.3% | [6] 98.9% | [7] 90.8% | [8] 67.9% | [9] 121%

CC1C2CCC(C2)C1COCCOCCO (stereo not drawn)
inactive: [1] 112% | [2] 112% | [3] 109% | [4] 98.7% | [5] 109% | [6] 106% | [7] 105% | [8] 83.7% | [9] 112%

Cc1ccc(/C=C/C(=N/N=C(N)N)c2ccccc2)cc1
active: [8] -5.04%
inactive: [1] 49.3% | [2] 35.4% | [3] 34.3% | [4] 21.7% | [5] 44% | [6] 48.5% | [7] 16.4% | [9] 25.2% | [10] 24%

O=S(=O)(NCC[C@@H]1C[C@H]1c1ccc2ccccc2c1)c1ccc(C(F)(F)F)cc1
inactive: [1] 104% | [2] 91.1% | [3] 92.9% | [4] 81.7% | [5] 100% | [6] 99.2% | [7] 79.4% | [8] 94.2% | [9] 85% | [10] 84.3%

COc1cc2c(cc1OCCCOc1cc3c(cc1OC)C(=O)N1CCC[C@H]1C=N3)C=CC(C)(C)O2
active: [9] 6.05%
inactive: [1] 88.4% | [2] 154% | [3] 94.3% | [4] 96.5% | [5] 187% | [6] 95.7% | [7] 106% | [8] 98.8% | [10] 65%

O=C(OCc1ccc2c(Br)cc(Br)c(O)c2n1)c1cc2ccccc2[nH]1
active: [1] -20.6% | [2] -65.5% | [3] -79.2% | [4] -100% | [5] -94.2% | [6] -100% | [7] -97.6% | [8] -1.86% | [9] 2.81% | [10] -8.64%

CC(CN1CCN(C)CC1)CN1c2ccccc2Sc2ccc(C(F)(F)F)cc21 (stereo not drawn)
inactive: [1] 70% | [2] 70.4% | [3] 47.2% | [4] 39.2% | [5] 21% | [6] 38.1% | [7] 37.3% | [8] 60.3% | [9] 25.2% | [10] 15.9%

CC(=O)N(C)c1ccc(Nc2cc(C)[nH]c3ccc4ncnc4c23)cc1
inactive: [1] 116% | [2] 79.4% | [3] 61.7% | [4] 72.6% | [5] 79.3% | [6] 55.4% | [7] 80.3% | [8] 78.5% | [9] 28.9%
active: [10] 1.82%

COc1ccc2c(c1)CCCC21C(=O)Nc2ccccc21 (stereo not drawn)
inactive: [1] 96% | [2] 104% | [3] 101% | [4] 82.4% | [5] 95.4% | [6] 105% | [7] 103% | [8] 99.7% | [9] 97.9% | [10] 76.2%

Oc1c(-c2cc(C(F)(F)F)[nH]n2)cc(Cl)c(OCc2ccc(Cl)cc2)c1-c1ccc(Cl)c(C(F)(F)F)c1
active: [1] -40.9% | [2] 4.67% | [3] 5.54% | [4] -27.6% | [5] 7.21% | [6] 0.909% | [7] -15.7% | [8] -51.1% | [9] 5.04% | [10] -14.8%

COC(=O)C(CCC(=O)CCl)N1C(=O)c2ccccc2C1=O (stereo not drawn)
inactive: [1] 67.4% | [2] 108% | [3] 69.9% | [4] 48.4% | [5] 54% | [6] 71.2% | [7] 67.9% | [8] 123% | [10] 42.6%
active: [9] 5.21%

O=C1C=CC(=O)N1CO
active: [10] -32.2%
inactive: [1] 123% | [2] 138% | [3] 99% | [4] 89.1% | [5] 114% | [6] 108% | [7] 117% | [8] 113% | [9] 101%

O=C(Nc1cccc(Cl)c1)Nc1cc(C(F)(F)F)ccc1Cl
active: [1] 4.93% | [3] -24.4% | [6] 2.64% | [7] 9.58%
inactive: [2] 16% | [4] 10.7% | [5] 16.9% | [8] 61.7% | [9] 17% | [10] 10.1%

CCN(CC)Cc1cc(Nc2nc(NC3CCC(N(C)C)CC3)c3ccccc3n2)ccc1OC (stereo not drawn)
inactive: [1] 116% | [2] 89% | [3] 71.5% | [4] 73.3% | [5] 105% | [6] 90.8% | [7] 102% | [8] 119% | [9] 66.1% | [10] 48.2%

CCC(C)C1NC(=O)c2nc(oc2-c2ccccc2)-c2csc(n2)-c2csc(n2)-c2nc(oc2C)-c2coc(n2)CNC(=O)C(C(C)CC)NC1=O (stereo not drawn)
active: [1] -80.1% | [2] -71.3% | [3] -65.3% | [4] -90.1% | [5] -86.7% | [6] -91.3% | [7] -95.2% | [8] -85.3% | [9] -66.4% | [10] -66.2%

COc1cc(C2Nc3ccccc3S2)cc(CN2CCOCC2)c1O (stereo not drawn)
inactive: [1] 64.4% | [2] 102% | [3] 91.9% | [4] 45.6% | [5] 84.7% | [6] 88.3% | [7] 74% | [8] 73.3% | [9] 80.1% | [10] 25.3%

CN=C1C=C/C(=N/N=c2/ccn(O)cc2C)C=C1C
inactive: [1] 97.6% | [2] 87.4% | [3] 90% | [4] 77.6% | [5] 118% | [6] 93.8% | [7] 93.9% | [8] 96% | [9] 105% | [10] 89.1%
